Our source for the inhibition and fluorescence ratio (interference) values is PubChem BioAssay.

SMILES strings stand for the structures. Where “and” joins values, the source holds several entries; their conditions need not be identical. Equal values may be shown once. Unmarked numbers belong to inactive results.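 How the source made its calls, unless noted: active means at least 20% inhibition of 6-phosphogluconate dehydrogenase activity; inactive means the rest.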

6-phosphogluconate dehydrogenase, decarboxylating (Homo sapiens), sequence (P52209 whole entry, looked up): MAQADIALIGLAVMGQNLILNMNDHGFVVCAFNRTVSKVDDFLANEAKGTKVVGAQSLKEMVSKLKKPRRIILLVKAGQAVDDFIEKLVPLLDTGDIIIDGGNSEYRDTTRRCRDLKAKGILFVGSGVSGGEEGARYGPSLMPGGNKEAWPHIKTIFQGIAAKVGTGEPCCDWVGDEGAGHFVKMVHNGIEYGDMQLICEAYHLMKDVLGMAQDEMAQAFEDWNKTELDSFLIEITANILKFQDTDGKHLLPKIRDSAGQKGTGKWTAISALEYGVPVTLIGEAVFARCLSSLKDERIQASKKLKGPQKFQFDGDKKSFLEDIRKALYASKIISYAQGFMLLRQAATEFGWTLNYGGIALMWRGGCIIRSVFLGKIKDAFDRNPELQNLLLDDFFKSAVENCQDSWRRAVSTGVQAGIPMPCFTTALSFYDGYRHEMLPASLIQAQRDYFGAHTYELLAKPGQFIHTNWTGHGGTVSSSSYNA

In the first assay the test system is Hepatitis C virus NS3 helicase. Nature of the assay: blockers of NS3h binding to ssDNA – biochemical, fluorescence polarization, LOPAC1280 library, primary screen (AID 687035; in the data active means inhibition above about 37%). Conditions: Purified HCV NS3 helicase, Cy5-dT15 ssDNA binding fluorescence polarization; hits give high values; concentration not given here.
Turning to `O=C(O)CC[N+](=O)[O-]`, the inhibition (as a rule, the relative decrease from the control value, in per cent) is -3%.

With `OC1CCCCC1N1CCC(c2ccccc2)CC1` (configuration not stated), the inhibition was -4%.

On to `CC[C@@H]1C(=O)OC[C@@H]1Cc1cncn1C`, for which the inhibition is -2% and 1%.

As for `NC(N)=NOCC[C@H](N)C(=O)O`, the inhibition is 2%.

In the case of `CN1C2CCC1CC(OC(c1ccccc1)c1ccccc1N)C2` (configuration not stated), the inhibition is -3%.

Consider `NCCc1c[nH]c2ccccc12`, for which the inhibition is 0%.

Tested on in the next assay: not listed separately
The experiment in a line: compounds altering Cy5-DNA-NS3h complex signal – biochemical, LOPAC1280, artefact control for HCV NS3 helicase inhibitor project (AID 687037; call rule not given here). Conditions: Cy5-DNA-NS3h complex fluorescence interference counterscreen. For orientation: A counterscreen serves to expose hits that act by an unwanted route or on another target.
As for `O=C(O)CC[N+](=O)[O-]`, the fluorescence ratio (interference) was 1.

Turning to `OC1CCCCC1N1CCC(c2ccccc2)CC1` (configuration not stated), the fluorescence ratio (interference) is 1.

`CC[C@@H]1C(=O)OC[C@@H]1Cc1cncn1C`: the fluorescence ratio (interference) is 1.

Take `NC(N)=NOCC[C@H](N)C(=O)O`: the fluorescence ratio (interference) was 1.

As for `CN1C2CCC1CC(OC(c1ccccc1)c1ccccc1N)C2` (configuration not stated), the fluorescence ratio (interference) is 1.

For the compound `NCCc1c[nH]c2ccccc12`, the fluorescence ratio (interference) was 1.

The next assay addresses 6-phosphogluconate dehydrogenase, decarboxylating (Homo sapiens) (UniProt P52209). Nature of the assay: inhibition of human phosphogluconate dehydrogenase – biochemical, recombinant enzyme, NADPH absorbance, primary screen (AID 1159550). The note with it: recombinant 6PGD, NADPH absorbance 341 nm; at 10 µM; hits give high values.
Consider `CN[C@@H]1[C@@H](O)C(OC2[C@@H](N)C[C@@H](N)[C@H](O[C@H]3O[C@H](C(C)O)[C@@H](O)[C@H](O)[C@H]3N)[C@H]2O)OC[C@]1(C)O` (some centres not stated), for which the inhibition is 15.2%.

In the case of `COc1cc(OC)c(OC)cc1C=O`, the inhibition was -2.13%.

As to `[N-]=[N+]=CC(=O)OCC(N)C(=O)O` (configuration not stated), the inhibition is 12.8%.

Consider `C[C@H](N)[C@H](O)c1ccc(O)c(O)c1`, for which the inhibition is -1.74%.

Regarding `S=C=NCc1ccccc1`, the inhibition is -1.63%.

In the case of `O=C(O)CCCOc1ccc(Cl)cc1Cl`, the inhibition is -17.1%.

For the compound `CC[N+]1(C)CCCC(OC(=O)C(O)(c2ccccc2)c2ccccc2)C1` (configuration not stated), the inhibition is -2.23%.

Consider `CC1=NCCc2c1[nH]c1cc(O)ccc21`, for which the inhibition is -14.9%.

In the case of `C[C@@H](N)[C@@H](O)c1ccccc1`, the inhibition is -16.8% and 9.51%.

Turning to `COc1cc([C@@H]2c3cc4c(cc3[C@@H](O)C3COC(=O)C32)OCO4)cc(OC)c1O` (some centres not stated), the inhibition is 4.81%.

`ClC1C(Cl)C(Cl)C(Cl)C(Cl)C1Cl` (configuration not stated): the inhibition is 7.58%.

As for `O=C(O)CC[N+](=O)[O-]`, the inhibition is -4.59%.

For the compound `C=CCC1(C(C)CCC)C(=O)N=C(S)NC1=O` (configuration not stated), the inhibition was 2.84%.

Take `O=C1C=C2C=C[C@@H]3C[C@@]2(O1)[C@H]1CCCCN31`: the inhibition was 6.02%.

Regarding `CCCCCCCCCCCCCCCC[n+]1ccccc1`, the inhibition was 10.7%.

On to `OC1CCCCC1N1CCC(c2ccccc2)CC1` (configuration not stated), for which the inhibition was 1.03%.

`N[C@H](CO)Cc1ccccc1`: the inhibition is 1.18%.

As for `CC(N)Cc1ccc(O)cc1` (configuration not stated), the inhibition is -0.0931%.

On to `CC[C@@H]1C(=O)OC[C@@H]1Cc1cncn1C`, for which the inhibition is -6.49%.

For the compound `O=C1C(Cl)=C(Cl)C(=O)C(Cl)=C1Cl`, the inhibition was 3.96%.

Consider `COc1cc2c(cc1OC)C(C)NCC2` (configuration not stated), for which the inhibition was -13.1%.

For the compound `CC1(C)C2CC(=O)[C@]3(C)C(CC[C@@]4(C)[C@H](c5ccoc5)OC(=O)C5OC543)[C@@]2(C)[C@@H](O)C[C@H]1O` (some centres not stated), the inhibition is -2.4%.

With `O=[N+]([O-])c1cc([As](=O)(O)O)ccc1O`, the inhibition is 11.3%.

In the case of `COc1cc2ccc(=O)oc2c2ccoc12`, the inhibition was 13.8%.

As for `COc1ccc2c(c1O)-c1c(OC)c(OC)cc3c1[C@H](C2)N(C)CC3`, the inhibition was 3.42%.

Consider `COc1ccc2c(c1)[nH]c1c(C)nccc12`, for which the inhibition is -2.64%.

In the case of `O=C(O)CCC1NCC2CC1CN1CCCCC21` (configuration not stated), the inhibition was 1.87%.

With `NC(N)=NOCC[C@H](N)C(=O)O`, the inhibition was 12.8%.

For the compound `CN1C2CCC1CC(OC(c1ccccc1)c1ccccc1N)C2` (configuration not stated), the inhibition was 2.13%.

With `COC1=C[C@@H]2[C@@H]3Cc4ccc(OC)c(O)c4[C@]2(CCN3C)CC1=O`, the inhibition is 2.36%.

`C[C@H]1CCCC(=O)CCC/C=C/c2cc(O)cc(O)c2C(=O)O1`: the inhibition was 15.7%.

On to `O=C1C=CC(=O)c2c(O)cccc21`, for which the inhibition is -2.17%.

With `CCOP(=S)(OCC)Oc1nc(Cl)c(Cl)cc1Cl`, the inhibition was -10.3%.

On to `NCCc1c[nH]c2ccccc12`, for which the inhibition is -12.7%.

In the case of `CN[C@@H](C)[C@@H](O)c1ccccc1`, the inhibition is 2.73%.

As for `COc1ccc2c3c([nH]c2c1)C(C)=NCC3`, the inhibition is -10.2%.

Take `CN1CCc2cc3c(cc2C1O)OCO3` (configuration not stated): the inhibition was 0.261%.

Consider `CNC(C)C(O)c1ccccc1` (configuration not stated), for which the inhibition was -20.1%.

For `CN(C)[C@@H]1C(=O)C(C(N)=O)=C(O)[C@@]2(O)C(=O)C3=C(O)c4c(O)ccc(Cl)c4[C@@](C)(O)[C@H]3C[C@@H]12`, the inhibition is -12.1%.

Take `CC1=C(O)C(=O)C=C2C1=CC=C1[C@@]2(C)CC[C@@]2(C)[C@@H]3C[C@](C)(C(=O)O)CC[C@]3(C)CC[C@]12C`: the inhibition is -29.5%.
